# Results taken from paper PMC11062922 (Nature Chemical Biology, 2023).
# Read-outs that look alike come from different tables or passages of the source.
# Tests used:
# Design in all cases: species or system human, MV4-11 + K-562 + COLO205 + SK-N-BE2 + OVCAR-8
# [1] = tested on: PI4KB; settings: read-out: apparent Kd, compound concentrations: 100 nM and 1000 nM (sheet 'Samples'), n = 1
# [2] = tested on: PIK3CA; settings: read-out: apparent Kd, n = 1
# [3] = tested on: PIK3CB; settings: read-out: apparent Kd, compound concentrations: 100 nM and 1000 nM (sheet 'Samples'), n = 1
# [4] = tested on: ROCK2; settings: read-out: apparent Kd, n = 1
# [5] = tested on: TESK1; settings: read-out: apparent Kd, compound concentrations: 100 nM and 1000 nM (sheet 'Samples'), n = 1
# [6] = tested on: ROCK1; settings: read-out: apparent Kd, n = 1
# [7] = tested on: PLK1; settings: read-out: apparent Kd, compound concentrations: 100 nM and 1000 nM (sheet 'Samples'), n = 1
# [8] = compound concentrations: 100 nM and 1000 nM (sheet 'Samples'), CATDS: 1
# [9] = compound concentrations:100 nM and 1000 nM (sheet 'Samples')
compound,measurement,setting,value
Nc1ncc(-c2ccc3nccc(-c4ccncc4)c3c2)cc1S(=O)(=O)N1CCCCC1 [GSK1693850A],potency estimated from few doses,[1]; CATDS: 7.2380110997406405E-2,777 nM
same,potency estimated from few doses,"[2]; compound concentrations: 100 nM and 1000 nM (sheet 'Samples'), CATDS: 0.402374173970307",6.74 nM
same,potency estimated from few doses,[3]; CATDS: 8.8291431205062498E-2,406 nM
Nc1c(C(=O)c2cccc(C(O)(CO)CO)c2)cnn1-c1ccc(F)cc1 [RO3201790-000],potency estimated from few doses,[1]; CATDS: 0.52236122392279105,888 nM
COC(=O)C(NC(=O)NC1CCN(c2ccnc(Nc3ccc(F)cc3)n2)C1)c1ccccc1 (centres unmarked) [GSK1379712_KCGS],potency estimated from few doses,[1]; CATDS: 0.55367516713285103,946 nM
CCCc1ccc(S(=O)(=O)NC2CCN(c3ccnc(Nc4ccc(OC)cc4)n3)C2)cc1 (centres unmarked) [GSK1379737A],potency estimated from few doses,[1]; CATDS: 1,901 nM
CSc1nn2c(=O)cc(N3CCOCC3)nc2n1Cc1cccc(Cl)c1Cl [GSK2347225A],potency estimated from few doses,[3]; CATDS: 0.69525432072765503,11.5 nM
Cl.NC(=O)c1cccc(Nc2nccc(Nc3ccc(Oc4c(Cl)cccc4Cl)c(Cl)c3)n2)c1 [GW659009A],potency estimated from few doses,"[2]; compound concentrations: 100 nM and 1000 nM (sheet 'Samples'), CATDS: 0.34504160600825701",183 nM
CC(C)c1ccc(O)cc1Nc1ccnc2ccc(C(F)(F)F)cc12 [GW482059X],potency estimated from few doses,"[2]; compound concentrations: 100 nM and 1000 nM (sheet 'Samples'), CATDS: 0.44189081373448802",239 nM
Nc1ncnc2c1nc(-c1ccccc1)n2-c1ccccc1 [SKF-97293],potency estimated from few doses,[2]; [8],284 nM
COc1cccc(-n2ncc3c(N/N=C/c4cccc(F)c4)ncnc32)c1 [GW817394X],potency estimated from few doses,[2]; [8],237 nM
Cl.O=S1CCN(Cc2ccc(-c3ccc4ncnc(Nc5ccc(OCc6ccccc6)c(Cl)c5)c4c3)o2)CC1 [GW583373A],potency estimated from few doses,[2]; [9],213 nM
O=c1cc(N2CCOCC2)nc2n(Cc3ccc(F)c(Cl)c3)ccn12 [GSK2297099A],potency estimated from few doses,[2]; [9],186 nM
same,potency estimated from few doses,[3]; CATDS: 0.58054918147360901,32.5 nM
Cc1nn2c(=O)cc(N3CCOCC3)nc2n1Cc1cccc(Cl)c1Cl [GSK2342769A],potency estimated from few doses,[3]; CATDS: 0.39167168284884402,14.2 nM
Cc1ccccc1Cn1ccn2c(=O)cc(N3CCOCC3)nc12 [GSK2269905A],potency estimated from few doses,[3]; CATDS: 0.94535386241692498,41.9 nM
Cc1nn2c(=O)cc(N3CCO[C@H](C)C3)nc2n1Cc1cccc(Cl)c1Cl [GSK2373693A],potency estimated from few doses,[3]; CATDS: 1,11.8 nM
Cc1c(Cn2c(C)c(C)n3c(=O)cc(N4CCOCC4)nc23)cccc1C(F)(F)F [GSK2328680_KCGS],potency estimated from few doses,[3]; CATDS: 1,45.8 nM
CCn1c(-c2nonc2N)nc2ccccc21 [SB-693162],potency estimated from few doses,[4]; [9],1820 nM
Cl.NC(=O)c1cccc(Nc2nccc(Nc3ccc(Oc4cccc(Cl)c4)c(Cl)c3)n2)c1 [GW659008A],potency estimated from few doses,[5]; CATDS: 1,1780 nM
CC1=C(C(=O)Nc2ccc3[nH]ncc3c2)C(c2ccc(F)cc2)N=C(c2ccc(C(F)(F)F)nc2)N1 (centres unmarked) [GSK317354A],potency estimated from few doses,"[6]; compound concentrations: 100 nM and 1000 nM (sheet 'Samples'), CATDS: 0.52745543701192599",630 nM
same,potency estimated from few doses,"[4]; compound concentrations: 100 nM and 1000 nM (sheet 'Samples'), CATDS: 0.475261399355146",777 nM
COc1ccc2ncn(-c3cc(O[C@H](C)c4ccccc4C(F)(F)F)c(C(N)=O)s3)c2c1 [GSK317315A],potency estimated from few doses,[7]; CATDS: 0.88975940081611404,128 nM
Nc1nonc1-c1nc2cnccc2n1C1CC1 [SB-736302],potency estimated from few doses,"[6]; compound concentrations: 100 nM and 1000 nM (sheet 'Samples'), CATDS: 0.19196895649818499",1820 nM
same,potency estimated from few doses,"[4]; compound concentrations: 100 nM and 1000 nM (sheet 'Samples'), CATDS: 0.21159695131376299",1380 nM
COc1cccc(C2=C(N(C)c3ccccc3)C(=O)NC2=O)c1 [SB-334865],potency estimated from few doses,[7]; CATDS: 1,1420 nM
Cc1ccccc1COc1cc(-n2cnc3cc(Cl)ccc32)sc1C(N)=O [GW813349X],potency estimated from few doses,[7]; CATDS: 1,1570 nM
CC1=C(C(=O)Nc2cc3cn[nH]c3cc2F)C(c2ccc(C(F)(F)F)cc2)CC(=O)N1 (centres unmarked) [GSK429286A],potency estimated from few doses,"[6]; compound concentrations: 100 nM and 1000 nM (sheet 'Samples'), CATDS: 0.46177660943925602",57.8 nM
same,potency estimated from few doses,"[4]; compound concentrations: 100 nM and 1000 nM (sheet 'Samples'), CATDS: 0.48334108773041601",53 nM
CC1=C(C(=O)Nc2ccc3[nH]ncc3c2)C(c2ccc(Cl)c(Cl)c2)CC(=O)N1 (centres unmarked) [GSK299115A],potency estimated from few doses,[6]; [9],112 nM
same,potency estimated from few doses,[4]; [9],140 nM
CN(C)CCCn1c(-c2nonc2N)nc2cnccc21 [SB-751399-B],potency estimated from few doses,"[6]; compound concentrations: 100 nM and 1000 nM (sheet 'Samples'), CATDS: 0.43789550307339298",1470 nM
same,potency estimated from few doses,"[4]; compound concentrations: 100 nM and 1000 nM (sheet 'Samples'), CATDS: 0.58263169675533599",821 nM
NC(=O)c1sc(-n2cnc3ccccc32)cc1OCc1ccccc1Br [GSK1023156A],potency estimated from few doses,[7]; CATDS: 1,814 nM
C[C@@H]1CC[C@H](C(=O)NC2CCCCC2)CN1c1cc(-c2ccc3c(N)n[nH]c3c2)nc(N)n1 [GSK2291363A],potency estimated from few doses,[6]; [9],2010 nM
same,potency estimated from few doses,[4]; [9],1450 nM
CCCNC(=O)Nc1ccc(N(C)c2ccnc(NC3CC3)n2)cc1 [GW818933X],potency estimated from few doses,[5]; CATDS: 0.44455887865749399,1860 nM
N#Cc1ccc(C(=O)c2cnn(-c3ccc(F)cc3)c2N)cc1 [RO1153198-000],potency estimated from few doses,[5]; CATDS: 0.53853377364092803,1530 nM
CC1=C(C(=O)Nc2ccc3[nH]nc(C)c3c2)C(c2ccc(C(F)(F)F)cc2)CC(=O)N1 (centres unmarked) [GSK466314A],potency estimated from few doses,"[6]; compound concentrations: 100 nM and 1000 nM (sheet 'Samples'), CATDS: 0.49623940575875802",94.4 nM
same,potency estimated from few doses,"[4]; compound concentrations: 100 nM and 1000 nM (sheet 'Samples'), CATDS: 0.50381802643412599",91.6 nM
COc1cc2ncn(-c3cc(OCC4CCCO4)c(C(N)=O)s3)c2cc1OC (centres unmarked) [GSK204607A],potency estimated from few doses,[7]; CATDS: 0.33403432138317102,838 nM
